Rows were chosen to be rich in hits. Some 10% of all compounds tested hit in one or more screens of this group.
SW480 rerep – DNA re-replication induction in SW480 cells. Potency, µM (doses to about 46.1 µM), without a hit: at the highest dose re-replication activation, most hits filed as activators. SW480 DNA re-replication, Hoechst DNA content imaging, 48 h. 340,000 compounds, 1.8% hits. AID 624297; further: % of control where 0% means no effect; nearly all actives have a fitted effect of over 55% in size
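Hoechst fluorescence of nuclei (405 nm excitation, 500-530 nm emission) measured by plate-scanning imager after 48 hr compound exposure at 37 C; re-replication scored as increased number of nuclei with elevated intensity.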
KB-3-1 cytotox – kills parental KB-3-1 adenocarcinoma cells. 400,000 compounds, 1.4% hits. AID 1347075. KB-3-1 viability, CellTiter-Glo ATP luminescence, 72 h. Potency, µM (doses to about 46.1 µM), actives largely listed as cytotoxic; further: on the % scale 0 is the no-effect control and ±100 the full control effect; nearly all actives have a fitted effect of over 60% in size
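Multi-concentration cytotoxicity screen in KB-3-1 cells grown in DMEM lacking phenol red with 10% FBS. After 72 h at 37 °C with compound, ATP-dependent luminescence was recorded.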
KB-V1 cytotox – KB-V1 MDR subline cytotoxicity; KB-V1 MDR cells viability, CellTiter-Glo, 72 h; Potency, µM (top dose mostly 46.1 µM), usual class: cytotoxic; 400,000 compounds, 3.4% hits; AID 1347076; further: on the % scale 0 is the no-effect control and ±100 the full control effect; nearly all actives have a fitted effect of over 60% in size
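KB-V1, DMEM (no phenol red) + 10% FBS; cpd pin-transferred, titration series; 72 h, 37 degrees C; CellTiter-Glo, luminescence. Data normalized, curve-fit.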
RORg inh – ROR gamma (mouse) transcription inhibition. P51450. Drosophila S2 Gal4-RORgamma UAS-luciferase reporter, 20 h. Potency, µM (top dose mostly 53.6 µM), inactives show at the highest dose activity change, negative = inhibition, usual class: inhibitors. 310,000 compounds, 5.4% hits. AID 2551; further: on the % scale 0 is the no-effect control and ±100 the full control effect; nearly all actives have a fitted effect of over 60% in size
Target sequence (P51450 whole entry, looked up, the tested form may be a part): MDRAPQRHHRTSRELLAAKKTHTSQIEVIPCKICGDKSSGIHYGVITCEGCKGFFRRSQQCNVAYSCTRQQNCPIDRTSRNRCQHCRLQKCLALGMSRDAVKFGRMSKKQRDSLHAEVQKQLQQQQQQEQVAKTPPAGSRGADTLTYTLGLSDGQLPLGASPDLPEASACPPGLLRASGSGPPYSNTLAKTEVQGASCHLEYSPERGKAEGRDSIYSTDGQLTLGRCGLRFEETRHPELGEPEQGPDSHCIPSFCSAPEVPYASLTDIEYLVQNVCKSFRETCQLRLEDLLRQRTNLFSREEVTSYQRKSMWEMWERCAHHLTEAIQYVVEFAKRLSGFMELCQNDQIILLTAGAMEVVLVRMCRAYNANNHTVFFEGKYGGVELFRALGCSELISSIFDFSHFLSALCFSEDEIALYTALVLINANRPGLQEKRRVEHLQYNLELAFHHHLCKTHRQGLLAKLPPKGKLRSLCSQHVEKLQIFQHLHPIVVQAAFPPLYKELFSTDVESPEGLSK
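Schneider cells (Drosophila), stable Gal4 DBD–ROR gamma + UAS-luc; 1 hr cmpd preincubation; Cu2+ induction 700 uM final; 20 hr ambient; luminescence.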
MCF10A rereplic – inducers of DNA re-replication in MCF 10A breast cells. 350,000 compounds, 2.9% hits. Potency, µM (doses to about 46.1 µM), inactives show top-dose activity, positive = re-replication, most hits filed as activators. MCF 10A DNA re-replication, Hoechst nuclear intensity, 48 h; further: % of control where 0% means no effect; nearly all actives have a fitted effect of over 50% in size
VP16 counter – Gal4-VP16 reporter inhibition counter-screen; Potency, µM (doses to about 53.6 µM), for the others: at the highest dose activity, negative = inhibition, hits mostly inhibitors; AID 2546; Drosophila S2 Gal4-VP16 UAS-luciferase, luminescence, 20 h; 310,000 compounds, 3.5% hits;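 further: Gal4-VP16 expression switched on by copper sulfate through the metallothionein promoter; on the % scale 0 is the no-effect control and ±100 the full control effect; nearly all actives have a fitted effect of over 50% in size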
Active calls of the source: *; [ ] = another dose, or the depositor's remark. The call rests on the fitted dose curve; in most records, active means well fitted curve in the direction sought with a large enough effect; inconclusive means small, poorly fitted or top-dose-only effect, or another doubt; inactive means no such curve, though single readings can be large; an effect the other way counts as inactive or inconclusive. Potency means the concentration at half of the fitted maximal effect.

How did Cc1ccc(-c2cc(C(=O)N/N=C/c3ccccc3)n[nH]2)o1 do in these assays?
SW480 rerep: 12%; KB-3-1 cytotox: inactive; KB-V1 cytotox: inactive; RORg inh: -20%; MCF10A rereplic: -25%; VP16 counter: -10%

How did CCc1ccc(-n2nc(C)c3c(C)cc(=O)n(CC(=O)NCc4ccc(C)cc4)c32)cc1 do in these assays?
KB-3-1 cytotox: inactive; KB-V1 cytotox: inactive

Results for COc1cccc([C@@H]2Oc3ccc(OC)cc3/C(=N/O[C@@H](C)c3cn([C@H]4COC[C@H]4O)nn3)[C@@H]2O)c1 ?
RORg inh: 6%[10 µM]; VP16 counter: 4%[10 µM]

Results for COc1ccc(-n2c(=O)c(-c3ccc(Cl)cc3)nc3cnc(N4CCNCC4)nc32)cc1 ?
RORg inh: inconclusive; VP16 counter: -12%

How did O=C(CSc1ccc(Cl)cc1)N1CCN(c2ccc([N+](=O)[O-])cc2Cl)CC1 do in these assays?
SW480 rerep: -5%; KB-3-1 cytotox: inconclusive; KB-V1 cytotox: 16µM*; RORg inh: inconclusive; MCF10A rereplic: inconclusive; VP16 counter: inconclusive

What do the screens show for `CCc1ccc(-c2nc(CSCC(=O)NC3CC3)c(C)o2)cc1`?
SW480 rerep: 8%; KB-3-1 cytotox: inactive; KB-V1 cytotox: inactive; RORg inh: 2µM*; MCF10A rereplic: 2%; VP16 counter: inconclusive

Results for Cc1ccc(C=Nc2ccccc2C(N)=O)cc1 ?
SW480 rerep: inconclusive; KB-3-1 cytotox: 7.3µM*; KB-V1 cytotox: 5.8µM*; RORg inh: 5%; MCF10A rereplic: 12µM*; VP16 counter: 0%

Results for COc1ccc(CNC(=O)c2cc(-c3ccc(C)c(C)c3)n[nH]2)cc1 ?
KB-3-1 cytotox: inactive; KB-V1 cytotox: inactive

What do the screens show for `COc1cc2c[n+](C)c3c4ccccc4ccc3c2cc1OC`?
SW480 rerep: inconclusive; KB-3-1 cytotox: 9.2µM*; KB-V1 cytotox: inconclusive; MCF10A rereplic: -8%

How did O=C(NC(=S)N1CCN(C2CCCCC2)CC1)c1ccccc1 do in these assays?
SW480 rerep: -3%; KB-3-1 cytotox: inactive; KB-V1 cytotox: inconclusive; RORg inh: 0.89µM*; MCF10A rereplic: 2%; VP16 counter: 3.2µM*

How did Cc1cc(C)cc(N(CCC(=O)O)S(=O)(=O)c2ccc3ccccc3c2)c1 do in these assays?
SW480 rerep: inconclusive; KB-3-1 cytotox: inactive; KB-V1 cytotox: inactive; RORg inh: 6%; MCF10A rereplic: 8.2µM*; VP16 counter: inconclusive

Results for Cc1ccc(-c2nc3ccccc3s2)cc1NC(=O)c1ccc2c(c1)OCO2 ?
SW480 rerep: inconclusive; KB-3-1 cytotox: inactive; KB-V1 cytotox: inactive; RORg inh: inconclusive; MCF10A rereplic: 8%; VP16 counter: 2%

What do the screens show for `COc1ccc(-n2c(SCC(=O)NCc3ccc(F)cc3)nc3c([nH]c4ccccc43)c2=O)cc1`?
KB-3-1 cytotox: inactive; KB-V1 cytotox: inactive

Results for O=C(NCc1cccnc1)/C(=C/c1ccc(-c2cccc(C(F)(F)F)c2)o1)NC(=O)c1ccccc1 ?
SW480 rerep: 1%; KB-3-1 cytotox: inactive; KB-V1 cytotox: 16µM*; RORg inh: inconclusive; MCF10A rereplic: inconclusive; VP16 counter: -14%

What do the screens show for `COc1ccc(C(=O)Nc2cccc(C(=O)NCc3ccccc3)c2)cc1`?
SW480 rerep: 9%; KB-3-1 cytotox: inactive; KB-V1 cytotox: inconclusive; RORg inh: 1%; MCF10A rereplic: 13%; VP16 counter: 16%

Results for CCCCCn1c(CCCNC(=O)c2cccc(C)c2)nc2ccccc21 ?
KB-3-1 cytotox: inactive; KB-V1 cytotox: inactive

Screening data (PubChem BioAssay)
